{"source": "PubChem BioAssay (NCATS)", "note": "Inconclusive results are not listed. Active and inactive are the calls of the source. Unless noted, calls come from the whole dose curve.", "data": [{"assay": "Primary qHTS for small molecule stabilizers of the endoplasmic reticulum resident proteome: Secreted ER Calcium Modulated Protein (SERCaMP) assay (AID 1508630; active = well fitted inhibition curve with a large enough effect)", "conditions": "SH-SY5Y GLuc-SERCaMP (Gaussia luciferase released on ER calcium loss) secretion, thapsigargin, luminescence; series mostly up to 38.4 µM", "summary_of_the_method": "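The SH-SY5Y reporter protocol was run at 3 concentrations up to 38.3 uM (primary) or 11 concentrations (follow-up): 16 h compound, 100 nM thapsigargin for 4 h, then extracellular luciferase luminescence.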", "values": [{"smiles": "C[C@]12Cc3nonc3C[C@@H]1CC[C@@H]1[C@@H]2CC[C@@]2(C)[C@H]1CC[C@]2(C)O", "outcome": "inactive"}, {"smiles": "C=CC[C@]1(O)CC[C@H]2[C@@H]3CCC4=CC(=O)CCC4=C3C=C[C@@]21C", "outcome": "inactive"}, {"smiles": "CNC(C)Cc1ccc2c(c1)OCO2", "note": "(stereo unspecified)", "outcome": "inactive"}, {"smiles": "C[C@]12CC[C@H]3[C@@H](CC=C4C[C@@H](O)CC[C@@]43C)[C@@H]1CC[C@@H]2O", "outcome": "inactive"}, {"smiles": "CC[C@H]1C[C@H]2[C@@H]3CCC4=CC(=O)CC[C@@H]4[C@H]3CC[C@]2(C)[C@H]1O", "outcome": "inactive"}, {"smiles": "COP(=O)(OC)C(O)C(Cl)(Cl)Cl", "note": "(stereo unspecified)", "outcome": "inactive"}, {"smiles": "CN(C)CCc1c[nH]c2ccccc12", "outcome": "inactive"}, {"smiles": "CC(Cc1ccccc1)NCCCCl", "note": "(stereo unspecified)", "outcome": "inactive"}, {"smiles": "CCOC(=O)NC(O)C(Cl)(Cl)Cl", "note": "(stereo unspecified)", "outcome": "inactive"}, {"smiles": "CC(C)NCC(O)c1ccc(N)c(C#N)c1", "note": "(stereo unspecified)", "outcome": "inactive"}, {"smiles": "Cc1nc2ccccc2c(=O)n1-c1ccccc1Cl", "outcome": "inactive"}, {"smiles": "Cc1ncc2n1-c1ccc(Cl)cc1C(c1ccccc1F)=NC2", "outcome": "inactive"}, {"smiles": "CCN1CCCC1CNC(=O)C(O)(c1ccccc1)c1ccccc1", "note": "(stereo unspecified)", "outcome": "inactive"}, {"smiles": "CCOP(=S)(OCC)O/N=C(\\C#N)c1ccccc1", "outcome": "inactive"}, {"smiles": "CC(C)[N+](C)(CCC(C(N)=O)(c1ccccc1)c1ccccc1)C(C)C", "outcome": "inactive"}, {"smiles": "CCCC(C)C1(CC)C(=O)N=C(S)NC1=O", "note": "(stereo unspecified)", "outcome": "inactive"}, {"smiles": "COc1cc(CC#N)cc(OC)c1OC", "outcome": "inactive"}, {"smiles": "CC(Cc1ccc2c(c1)OCO2)NO", "note": "(stereo unspecified)", "outcome": "inactive"}, {"smiles": "C[C@H]1C(=O)O[C@@H]2CCN3CC=C(COC(=O)[C@](C)(O)[C@]1(C)O)[C@H]23", "outcome": "inactive"}, {"smiles": "CCOC(=O)c1ncn2c1CN(C)C(=O)c1c(I)cccc1-2", "outcome": "inactive"}, {"smiles": "CCN(CC)CCOC(=O)C(C)(c1ccccc1)c1ccccc1", "outcome": "inactive"}, {"smiles": "CCS(=O)(=O)C(C)(C)S(=O)(=O)CC", "outcome": "inactive"}, {"smiles": "C[C@]12C=CC(=O)C=C1CC[C@@H]1[C@@H]2CC[C@@]2(C)[C@H]1CC[C@]2(C)O", "outcome": "inactive"}]}, {"assay": "A High-Content qHTS Against Drug Library for the Identification of Small Molecules that Inhibit DYT1 Early Onset Primary Dystonia-Associated Cell Pathology (AID 1645839)", "conditions": "HEK293 Flp-In EGFP-delE TorsinA, punctate imaging, 48 h; series mostly up to 46.1 µM", "summary_of_the_method": "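Induced EGFP-delE TorsinA cells are imaged after 48 h of compound treatment. Punctate fusion-protein distribution gives the %pathology value, while nuclei counts flag toxicity. Wild-type EGFP-hTOR1A cells define the normal pattern.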", "values": [{"smiles": "C[C@]12Cc3nonc3C[C@@H]1CC[C@@H]1[C@@H]2CC[C@@]2(C)[C@H]1CC[C@]2(C)O", "outcome": "inactive"}, {"smiles": "CCO[C@H]1O[C@@H]2OC3(C)CC[C@H]4[C@H](C)CC[C@@H]([C@H]1C)[C@@]24OO3", "outcome": "inactive"}, {"smiles": "C=CC[C@]1(O)CC[C@H]2[C@@H]3CCC4=CC(=O)CCC4=C3C=C[C@@]21C", "outcome": "inactive"}, {"smiles": "CNC(C)Cc1ccc2c(c1)OCO2", "note": "(stereo unspecified)", "outcome": "inactive"}, {"smiles": "CC[C@H]1C[C@@H]2C[C@H]3c4[nH]c5ccc(OC)cc5c4CCN(C2)[C@@H]13", "outcome": "inactive"}, {"smiles": "CCOC(C(=O)OCCN(C)C)(c1ccccc1)c1ccccc1", "outcome": "inactive"}, {"smiles": "C[C@]12CC[C@H]3[C@@H](CC=C4C[C@@H](O)CC[C@@]43C)[C@@H]1CC[C@@H]2O", "outcome": "inactive"}, {"smiles": "CN1CCC(N(Cc2ccccc2)c2ccccc2)CC1", "outcome": "inactive"}, {"smiles": "CCN(CC)Cc1nccn1-c1ccc([N+](=O)[O-])cc1C(=O)c1ccccc1Cl", "outcome": "inactive"}, {"smiles": "COP(=S)(OC)Oc1ccc(S(N)(=O)=O)cc1", "outcome": "inactive"}, {"smiles": "CC1Sc2c(C(=O)O)c(=O)c3cc(F)c(N4CCNCC4)cc3n21", "note": "(stereo unspecified)", "outcome": "inactive"}, {"smiles": "CC[C@H]1C[C@H]2[C@@H]3CCC4=CC(=O)CC[C@@H]4[C@H]3CC[C@]2(C)[C@H]1O", "outcome": "inactive"}, {"smiles": "COP(=O)(OC)C(O)C(Cl)(Cl)Cl", "note": "(stereo unspecified)", "outcome": "inactive"}, {"smiles": "CN(C)CCc1c[nH]c2ccccc12", "outcome": "inactive"}, {"smiles": "ClCc1cccc(Cl)c1", "outcome": "inactive"}, {"smiles": "CC(Cc1ccccc1)NCCCCl", "note": "(stereo unspecified)", "outcome": "inactive"}, {"smiles": "CCOC(=O)NC(O)C(Cl)(Cl)Cl", "note": "(stereo unspecified)", "outcome": "inactive"}, {"smiles": "CC(C)NCC(O)c1ccc(N)c(C#N)c1", "note": "(stereo unspecified)", "outcome": "inactive"}, {"smiles": "Cc1nc2ccccc2c(=O)n1-c1ccccc1Cl", "outcome": "inactive"}, {"smiles": "Cc1ncc2n1-c1ccc(Cl)cc1C(c1ccccc1F)=NC2", "outcome": "inactive"}, {"smiles": "CCN1CCCC1CNC(=O)C(O)(c1ccccc1)c1ccccc1", "note": "(stereo unspecified)", "outcome": "inactive"}, {"smiles": "CCOP(=S)(OCC)O/N=C(\\C#N)c1ccccc1", "outcome": "inactive"}, {"smiles": "COc1ccc(CN2CCNCC2)c(OC)c1OC", "outcome": "inactive"}, {"smiles": "CC(C)[N+](C)(CCC(C(N)=O)(c1ccccc1)c1ccccc1)C(C)C", "outcome": "inactive"}, {"smiles": "CCCCC1C(=O)NC(=O)N(C2CCCCC2)C1=O", "note": "(stereo unspecified)", "outcome": "inactive"}, {"smiles": "CCCC(C)C1(CC)C(=O)N=C(S)NC1=O", "note": "(stereo unspecified)", "outcome": "inactive"}, {"smiles": "Sc1ccccc1Cl", "outcome": "inactive"}, {"smiles": "COc1cc(CC#N)cc(OC)c1OC", "outcome": "inactive"}, {"smiles": "CC(Cc1ccc2c(c1)OCO2)NO", "note": "(stereo unspecified)", "outcome": "inactive"}, {"smiles": "C[C@H]1C(=O)O[C@@H]2CCN3CC=C(COC(=O)[C@](C)(O)[C@]1(C)O)[C@H]23", "outcome": "inactive"}, {"smiles": "Cc1ccc(N=CN(C)C=Nc2ccc(C)cc2C)c(C)c1", "outcome": "inactive"}, {"smiles": "C[C@H](CN1CCOCC1)C(C(=O)N1CCCC1)(c1ccccc1)c1ccccc1", "outcome": "inactive"}, {"smiles": "C[N+]1(CCC(C(N)=O)(c2ccccc2)c2ccccc2)CCCCC1", "outcome": "inactive"}, {"smiles": "CCOC(=O)c1ncn2c1CN(C)C(=O)c1c(I)cccc1-2", "outcome": "inactive"}, {"smiles": "CCN(CC)CCOC(=O)C(C)(c1ccccc1)c1ccccc1", "outcome": "inactive"}, {"smiles": "O=C(N[C@H]1N=C(c2ccccc2F)c2cccc3c2N(CC3)C1=O)c1cc2ccccc2[nH]1", "outcome": "inactive"}, {"smiles": "CCS(=O)(=O)C(C)(C)S(=O)(=O)CC", "outcome": "inactive"}, {"smiles": "C[C@]12C=CC(=O)C=C1CC[C@@H]1[C@@H]2CC[C@@]2(C)[C@H]1CC[C@]2(C)O", "outcome": "inactive"}]}]}
